Usually AC50 stands for the concentration giving half of the maximal activity seen.

SMILES strings stand for the structures. Activity calls are given as the source filed them. How the source made its calls: active means hit-call score of the fitted dose curve at least 0.9, where 1 is the maximum; inactive means score below 0.9.

A short description of experiment [1]: IUF_NPC1b_proliferation_BrdU_72hr: Leibniz Research Institute for Environmental Medicine (IUF) 72-hour Neural Progenitor Cell Bromodeoxyuridine (BrdU) Proliferation Assay (NPC1b) (AID 2284207). The method in brief:
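Neural progenitor spheres of human fetal origin are treated for three days; BrdU added for the last 16 h is quantified by luminescence ELISA, with DMSO as baseline and EGF/FGF omission as positive control.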

The nature of experiment [2]: IUF_NPC1a_proliferation_area_72hr: Leibniz Research Institute for Environmental Medicine (IUF) 72-hour Neural Progenitor Cell Proliferation Area Assay (NPC1a) (AID 2284208). In short, it runs like this:
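Proliferation read as increase in sphere area by phase-contrast imaging over 72 h continuous compound exposure (no renewal) of hNPC spheres grown with EGF/FGF at 37C, 5% CO2. Growth-factor withdrawal served as positive control; DMSO as baseline.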

A short description of experiment [3]: IUF_NPC1_viability_72hr: Viability Assessment at 72 hours in the Leibniz Research Institute for Environmental Medicine (IUF) Neural Progenitor Cell Proliferation Assay (NPC1) (AID 2284209). In short, it runs like this:
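Three-day continuous exposure of human neural progenitor spheres under EGF/FGF-driven proliferation; cell viability scored by alamar blue signal versus DMSO.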

For `COP(=O)(OC)O/C(=C\Cl)c1cc(Cl)c(Cl)cc1Cl`, the AC50 in experiment [1] is 51.5 µM (active); in experiment [2], 41.6 µM (active); in experiment [3], 34.3 µM (active).
For `CCOP(=S)(OCC)Oc1nc(Cl)c(Cl)cc1Cl`, the outcome in experiment [1], in experiment [2] and in experiment [3] was inactive.

These data come from PubChem BioAssay (EPA / NIEHS).
